Screen size: about 39,000 compounds; about 3,300 (8.5%) were called active. What follows is part of a selection rich in actives, with near analogues and random picks from the rest.
These compounds were tested on HepG2 (assay: cytotoxicity call (relative viability < 0.9)). Details: 10 µM.

| SMILES | cytotoxicity call |
| --- | --- |
| c1cc2c(cc1-c1nn[nH]n1)OCO2 | inactive |
| CCS(=O)(=O)N1C[C@]2(CCN(CC2)Cc2cccc(c2)OC)c2c(n(c3cc(ccc23)OC)C)[C@@H]1CO | inactive |
| C[C@@H]1CN([C@@H](C)CO)C(=O)c2cc(NC(=O)NC3CCCCC3)ccc2O[C@H]1CN(C)Cc1ccc(-c2ccccc2)cc1 | inactive |
| C[C@@H]1CCCCO[C@@H](CN(C)CC2CCCCC2)[C@H](C)CN([C@@H](C)CO)C(=O)c2cc(NS(=O)(=O)c3ccc(Cl)cc3)ccc2O1 | inactive |
| C[C@H](CO)N1C[C@H](C)[C@@H](CN(C)Cc2ccc(Cl)c(Cl)c2)Oc2ccc(NC(=O)Cn3cnnn3)cc2CC1=O | inactive |
| O=C(Cc1ccncc1)Nc1ccc2c(c1)[C@H]1C[C@H](CC(=O)N3CCc4ccccc4C3)O[C@H](CO)[C@H]1O2 | inactive |
| OCc1cn(-c2ccccc2)nn1 | inactive |
| Cc1noc(C)c1S(=O)(=O)Nc1ccc2c(c1)C(=O)N([C@H](C)CO)C[C@@H](C)[C@@H](CN(C)C(=O)Nc1ccc(F)cc1)OCCCC[C@@H](C)O2 | inactive |
| Cc1noc(C)c1S(=O)(=O)N(C)C[C@H]1OCCCC[C@@H](C)Oc2ccc(N(C)C)cc2C(=O)N([C@@H](C)CO)C[C@@H]1C | inactive |
| COc1ccc(NC(=O)O[C@H]2[C@H](OC(=O)Nc3ccccc3-c3ccccc3)[C@H](OC(=O)Nc3ccccc3-c3ccccc3)[C@@H](OC)O[C@@H]2CO)cc1 | inactive |
| C[C@@H]1CN([C@@H](C)CO)C(=O)Cc2cc(NC(=O)Nc3ccc(F)cc3)ccc2O[C@@H]1CN(C)Cc1ccc(C(F)(F)F)cc1 | active |
| COc1ccc(S(=O)(=O)N2C[C@H](O)COC[C@H]3O[C@H](CC(=O)NCc4ccc(Cl)c(Cl)c4)CC[C@@H]32)cc1 | inactive |
| COc1cccc(NC(=O)N2C[C@@H](O)COC[C@H]3O[C@@H](CC(=O)NCc4ccccc4F)CC[C@@H]32)c1 | inactive |
| COc1ccc(cc1)S(=O)(=O)N1CC[C@]2(CC1)CN([C@@H](CO)c1c2c2ccc(cc2n1C)OC)C(=O)CN(C)C | inactive |
| C[C@@H]1CN([C@@H](C)CO)C(=O)c2cc(NC(=O)Nc3ccc(C(F)(F)F)cc3)ccc2O[C@@H]1CN(C)Cc1ccc2c(c1)OCO2 | active |
| C[C@@H]1CN([C@H](C)CO)C(=O)c2cccc(NC(=O)c3cnccn3)c2O[C@H]1CN(C)CC1CCCCC1 | inactive |
| COc1ccc2c3c(n(c2c1)C)[C@@H](CO)N(C[C@]13CCN(CC1)C(=O)c1cnccn1)C(=O)c1cnccn1 | inactive |
| C[C@H](CO)N1C[C@H](C)[C@H](CN(C)Cc2cccc(C(F)(F)F)c2)Oc2ncc(-c3cc4ccccc4o3)cc2C1=O | inactive |
| C[C@@H]1CN([C@@H](C)CO)C(=O)c2cccc(NC(=O)NC3CCCCC3)c2O[C@@H]1CN(C)Cc1ccc(Oc2ccccc2)cc1 | inactive |
| C[C@@H]1CN([C@@H](C)CO)C(=O)c2cc(NC(=O)C3CC3)ccc2O[C@H]1CN(C)Cc1ccc(-c2ccccc2)cc1 | inactive |
| C[C@@H]1CCCCO[C@@H](CN(C)Cc2ccc3c(c2)OCO3)[C@H](C)CN([C@@H](C)CO)C(=O)c2cc(NC(=O)Nc3ccc4c(c3)OCO4)ccc2O1 | inactive |
| C[C@H](CO)N1C[C@H](C)[C@@H](CN(C)S(=O)(=O)c2ccc(F)cc2)Oc2c(NS(=O)(=O)c3ccccc3)cccc2C1=O | inactive |
| C[C@@H]1CN([C@H](C)CO)C(=O)c2cccc(NS(=O)(=O)c3cn(C)cn3)c2O[C@H]1CN(C)Cc1ccc2c(c1)OCO2 | inactive |
| C[C@@H]1CCCCO[C@H](CN(C)C(=O)C2CCCCC2)[C@H](C)CN([C@@H](C)CO)C(=O)c2cc(NC(=O)Nc3ccc(F)cc3)ccc2O1 | inactive |
| C[C@@H]1CN([C@@H](C)CO)C(=O)CCCn2nncc2CO[C@H]1CN(C)C(=O)Nc1ccc(C(C)(C)C)cc1 | inactive |
| COc1ccc([Si](C)(C)[C@@H]2[C@@H](CC(=O)N(CCO)Cc3ccccc3)O[C@]3(C(=O)N(Cc4ccc(N5CCC5=O)cc4)c4ccccc43)[C@H]2C)cc1 | inactive |

| SMILES | cytotoxicity call |
| --- | --- |
| C[C@@H]1CCCCO[C@H](CN(C)S(=O)(=O)c2cccs2)[C@H](C)CN([C@H](C)CO)C(=O)c2cc(NS(=O)(=O)c3ccc(Cl)cc3)ccc2O1 | inactive |
| C[C@@H]1CCCCO[C@@H](CN(C)Cc2ccccc2)[C@H](C)CN([C@H](C)CO)C(=O)c2cc(NC(=O)c3ccccc3)ccc2O1 | inactive |
| C[C@H](CO)N1C[C@H](C)[C@H](CN(C)Cc2ccc3c(c2)OCO3)OCCCC[C@H](C)Oc2ccc(NC(=O)Nc3ccc(F)cc3)cc2C1=O | inactive |
| O=C1N[C@H](Cc2c[nH]c3ccccc23)COC(=O)[C@@H](Cc2ccc(F)cc2)CC=CC[C@@H]1CC(=O)N(CCO)Cc1ccccc1 | inactive |
| C[C@@H]1CN([C@H](C)CO)S(=O)(=O)c2ccc(-c3cncnc3)cc2O[C@@H]1CN(C)C(=O)CN(C)C | inactive |
| C[C@H]1CN([C@@H](C)CO)S(=O)(=O)c2ccc(C#CC(C)(C)O)cc2O[C@H]1CN(C)Cc1ccccc1 | inactive |
| C[C@@H]1CCCCO[C@H](CN(C)S(C)(=O)=O)[C@@H](C)CN([C@H](C)CO)C(=O)c2cc(NC(=O)Nc3ccc(C(F)(F)F)cc3)ccc2O1 | inactive |
| O=C(C[C@H]1CC[C@@H]2[C@H](COC[C@H](O)CN2C(=O)Nc2ccc(F)cc2)O1)NCCCN1CCOCC1 | inactive |
| CN1CCN(C(=O)[C@H]2[C@H](CO)[C@H]3Cn4c(cccc4=O)[C@@H]2N3S(=O)(=O)c2ccccc2F)CC1 | inactive |
| C[C@H]1CN([C@@H](C)CO)C(=O)c2cc(NC(=O)CCC(F)(F)F)ccc2O[C@H]1CN(C)Cc1ccc(-c2ccccc2)cc1 | inactive |
| O=C1c2ccc3c4c(ccc(c24)C(=O)N1CCCCO)C(=O)N(CCCCO)C3=O | active |
| Cc1ccc(S(=O)(=O)Nc2ccc3c(c2)C(=O)N([C@@H](C)CO)C[C@H](C)[C@@H](CN(C)C(=O)Nc2cccc4ccccc24)OCCCC[C@@H](C)O3)cc1 | inactive |
| COc1ccc(NC(=O)N(C)C[C@H]2Oc3ccc(NS(C)(=O)=O)cc3CC(=O)N([C@H](C)CO)C[C@H]2C)cc1 | inactive |
| Cc1cccc(S(=O)(=O)N2C[C@@H](O)COC[C@H]3O[C@H](CC(=O)NCc4ccncn4)CC[C@@H]32)c1 | inactive |
| C[C@H]1CN([C@@H](C)CO)C(=O)Cc2cc(NC(=O)C3CCCCC3)ccc2O[C@H]1CN(C)Cc1ccc(C(=O)Nc2ccccc2N)cc1 | inactive |
| O=C1C[C@]2(c3ccc([N+](=O)[O-])cc3)C(=O)N(CC(F)(F)F)c3cc(CO)ccc3[C@H]2N1CC12CC3CC(CC(C3)C1)C2 | inactive |
| O=C(C[C@@H]1C=C[C@@H](NC(=O)c2cccnc2)[C@@H](CO)O1)NCc1ccncn1 | inactive |
| Cc1noc(C)c1NC(=O)N(C)C[C@@H]1Oc2ccc(NS(=O)(=O)c3cn(C)cn3)cc2CC(=O)N([C@@H](C)CO)C[C@@H]1C | inactive |
| CO[C@H]1CN(C)C(=O)c2ccc(NS(=O)(=O)CC(F)(F)F)cc2OC[C@H](C)N(C(=O)c2ccc3c(c2)OCO3)C[C@H]1C | inactive |
| C[C@@H]1CN([C@@H](C)CO)C(=O)Cc2cc(NC(=O)Cc3ccccc3)ccc2O[C@H]1CN(C)S(=O)(=O)c1cccs1 | inactive |
| CCc1ccc(Nc2c3c(nc4ccccc24)CCCC3)cc1 | active |
| COc1cc(-c2ccc(NN=C3C=Cc4c(S(=O)(=O)O)cc(S(=O)(=O)O)c(N)c4C3=O)c(OC)c2)ccc1NN=C1C=Cc2c(S(=O)(=O)O)cc(S(=O)(=O)O)c(N)c2C1=O | active |
| C[C@@H]1CCCCO[C@H](CN(C)S(=O)(=O)c2ccccc2)[C@@H](C)CN([C@H](C)CO)C(=O)c2cc(NC(=O)C3CCCCC3)ccc2O1 | inactive |
| CCCCCCCCCCCCCCCCCCCC(=O)N[C@H]1CC[C@@]2(C)[C@@H](C1)C[C@@H](O)[C@@H]1[C@@H]2C[C@H](O)[C@]2(C)[C@@H]([C@H](C)CCC(=O)O)CC[C@@H]12 | inactive |
| C[C@@H]1CCCCO[C@H](CN(C)Cc2ccc(C(F)(F)F)cc2)[C@@H](C)CN([C@@H](C)CO)C(=O)c2cc(NC(=O)Cc3ccccc3)ccc2O1 | inactive |
| C#CC1(OC(C)=O)CCC2C3CCC4=CC(=O)CCC4C3CCC21C (configuration not stated) | inactive |

| SMILES | cytotoxicity call |
| --- | --- |
| Cc1ccc(S(=O)(=O)Nc2ccc3c(c2)C(=O)N([C@H](C)CO)C[C@@H](C)[C@H](CN(C)Cc2ccc(Cl)c(Cl)c2)OCCCC[C@H](C)O3)cc1 | active |
| C[C@H]1CN([C@@H](C)CO)C(=O)c2cccc(NS(=O)(=O)c3ccccc3)c2O[C@H]1CN(C)S(=O)(=O)c1cn(C)cn1 | inactive |
| COc1cccc(NC(=O)N[C@@H]2CC[C@H](CC(=O)N3CCOCC3)O[C@H]2CO)c1 | inactive |
| COc1ccc(S(=O)(=O)N(C)C[C@@H]2Oc3c(NC(=O)Nc4cccc5ccccc45)cccc3C(=O)N([C@@H](C)CO)C[C@H]2C)cc1F | inactive |
| COc1ccc([C@@H]([C@H](Cc2ccccc2)OC(C)=O)N2C[C@H]3[C@H]([C@@H](OC(C)=O)c4ccccc4)ON(C)[C@H]3[C@@H]2Cc2ccccc2)cc1 | active |
| C[C@H]1CN([C@@H](C)CO)C(=O)Cc2cc(NC(=O)Nc3ccccc3)ccc2O[C@@H]1CN(C)Cc1ccc(Oc2ccccc2)cc1 | active |
| COc1ccc(S(=O)(=O)N(C)C[C@H]2Oc3ccc(NC(=O)c4ccncc4)cc3CC(=O)N([C@H](C)CO)C[C@@H]2C)cc1 | inactive |
| COc1ccc(S(=O)(=O)Nc2ccc3c(c2)C(=O)N([C@H](C)CO)C[C@@H](C)[C@H](CN(C)Cc2ccc(Cl)c(Cl)c2)OCCCC[C@H](C)O3)cc1 | active |
| COc1ccc(NC(=O)Nc2ccc3c(c2)C(=O)N([C@@H](C)CO)C[C@H](C)[C@H](CN(C)C(=O)Nc2ccc(C(F)(F)F)cc2)OCCCC[C@H](C)O3)cc1 | inactive |
| CCCNC(=O)[C@@]1(c2ccc([N+](=O)[O-])cc2)CC(=O)N(CC23CC4CC(CC(C4)C2)C3)[C@@H]1c1ccc(CO)cc1I | inactive |
| C[C@H]1CCCCO[C@H](CN(C)S(=O)(=O)c2ccc(Cl)cc2)[C@@H](C)CN([C@@H](C)CO)C(=O)c2cc(NC(=O)C3CCCCC3)ccc2O1 | inactive |
| CC(C)NC(=O)Nc1ccc2c(c1)CC(=O)N([C@H](C)CO)C[C@H](C)[C@H](CN(C)S(=O)(=O)c1ccc(Cl)cc1)O2 | inactive |
| COc1cc(C=CC(=O)N2CCC=CC2=O)cc(OC)c1OC | active |
| Cc1ccc(S(=O)(=O)n2cc([C@@H]3CC(=O)N(C(=O)OCc4ccccc4)[C@@H]3C(=O)Nc3cccc4cccnc34)c3ccccc32)cc1 | inactive |
| COc1cc2c(c3ccccc13)OC(C)(C)C=C2 | inactive |
| C[C@H](CO)N1C[C@H](C)[C@@H](CN(C)Cc2ccc3c(c2)OCO3)OCCCC[C@H](C)Oc2ccc(NC(=O)NC3CCCCC3)cc2C1=O | inactive |
| COc1ccc(O)c(N)c1 | active |
| CO[C@H](CN(C)S(=O)(=O)c1ccc(Cl)cc1)[C@@H](C)CN([C@@H](C)CO)S(=O)(=O)c1cccc(Cl)c1 | inactive |
| C[C@H]1CN([C@@H](C)CO)C(=O)CCCn2cc(nn2)CO[C@@H]1CN(C)S(=O)(=O)c1ccc(-n2cccn2)cc1 | inactive |
| O=S(=O)([O-])NC1CCCCC1.[Na+] | inactive |
| C[C@H]1CCCCO[C@H](CN(C)Cc2ccc(C(F)(F)F)cc2)[C@@H](C)CN([C@@H](C)CO)C(=O)c2cc(NC(=O)CCC(F)(F)F)ccc2O1 | active |
| C[C@@H]1CCCCO[C@@H](CN(C)C(=O)Nc2cccc3ccccc23)[C@H](C)CN([C@H](C)CO)C(=O)c2cc(NS(=O)(=O)c3ccc(Cl)cc3)ccc2O1 | active |
| COc1ccc(-c2cnc3c(c2)C(=O)N([C@H](C)CO)C[C@@H](C)[C@H](CN(C)C(=O)Cc2ccccn2)O3)cc1 | inactive |
| C[C@@H]1CN([C@H](C)CO)C(=O)c2cccc(NC(=O)C3CC3)c2O[C@H]1CN(C)S(=O)(=O)c1ccccc1 | inactive |
| COc1ccc2[nH]c3c(-c4cccc5ccccc45)nccc3c2c1 | inactive |
